Data on 1 molecule can be found in PubChem BioAssay AID1041 (National Center for Advancing Translational Sciences (NCATS), 2008).

A number with no mark means an inactive call.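 The calls were made as follows: active = compound lifting p16 RNA above DMSO-treated cells by a clear fold change, a shift of a few PCR cycles; inactive = the rest, including any drop in level.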

A short description of the experiment: p16 Derepression/Induction Secondary Assay for qHTS Assay for Epigenetic Modulators. Particulars: H358 cells, p16 mRNA RT-qPCR, 72 h; stronger effect = higher value. The source says: NIH Molecular Libraries Screening Centers Network [MLSCN] NIH Chemical Genomics Center [NCGC] MLSCN Grant: 1 X01 MH079860-01 Assay Provider: Elisabeth D. Martinez, University of Texas SW Medical Center NCGC Assay Overview: This secondary assay characterizes selected actives identified in the qHTS of the Locus Derepression (LDR) assay (PubChem AID 597). The LDR assay detects the derepression of a GFP reporter that is stably integrated in a region of the genome of murine c127i mammary cells that is presumably silenced. Compounds that cause derepression of the locus to express GFP are identified by enumerating GFP positive cells using a laser-scanning microplate cytometer. Selected LDR actives were assayed for the induction of p16 gene expression, a gene silenced by dense methylation of its promoter. […]
NCGC Assay Protocol Summary Exponentially growing H358 non-small cell lung cancer cells were treated daily with fresh media containing the indicated concentrations of compounds for 72 hr. Cellular RNA was extracted, quantified, DNAse treated and reverse transcribed. The resulting cDNA was amplified in TaqMan real time quantitative PCR assays (Applied Biosystems) containing validated primers specific for p16 (Hs00233365_m1). […] Gene expression was measured by fold-induction over control DMSO-treated samples (36-37 average cycle time). […]
A general note: qHTS replaces the single test concentration by a dilution series.

As for `CN1CSC(=S)N(C)C1`, the fold change is 1.
